Measurements: PubChem BioAssay AID1259312 (Keith Lab, Institute of Cancer Science, University of …, 2017)
Hit rate of the full screen: of about 4,500 compounds, about 200 (4.4%) were called active.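 The calls were made as follows: active = cell survival measured by absorbance rises more than 2.5-fold over infected cells without compound; inactive = the rest.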 The full list was thinned out, with actives kept by preference.

Experiment: survival after telomere uncapping, modulators, primary screen, cell-based (AID 1259312);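 also: virus expresses mutant telomerase RNA that uncaps telomeres and kills cells; compound added 2 days after infection so exposure lasts 3 days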
Conditions: HCT116 + Ad-hTR-mut, MTT, 5 d; at 10 µM, stronger effect = higher value

**Q.** For `COc1cc(OC)cc(C2SC(N)=C(C#N)C(N)=C2C#N)c1` (centres undefined), which fold change is on record?
**A.** -1.62 (inactive)

**Q.** For `O=C(COc1ccccc1)N=Nc1c(O)[nH]c2ccccc12`, which fold change is on record?
**A.** inactive

**Q.** With `Oc1c(Cl)cc(Cl)cc1C=Nc1ccc(Cl)cc1Cl` as the molecule, how does the fold change read?
**A.** inactive

**Q.** With `COc1cccc(OC)c1-c1noc(CSc2nc3ccccc3o2)n1` as the molecule, how does the fold change read?
**A.** -1.15 (inactive)

**Q.** For `CN1C(=O)C(=O)c2cc(Br)ccc21`, which fold change is on record?
**A.** -1.19 (inactive)

**Q.** Which fold change does the source give for `O=C(O)CN(CP(=O)(O)O)CP(=O)(O)O` here?
**A.** -4.38 (inactive)

**Q.** For `Cc1ccc2c(c1)C(O)(CC(=O)c1ccc3c(c1)OCO3)C(=O)N2` (centres undefined), which fold change is on record?
**A.** -1.44 (inactive)

**Q.** With `Cn1c(=O)n(C)c2cc(S(=O)(=O)N3CCCCC3)ccc21` as the molecule, how does the fold change read?
**A.** -4.28 (inactive)

**Q.** Which fold change does the source give for `COC(=O)NNC(=O)CCCOc1ccc(Cl)cc1Cl` here?
**A.** 1.34 (inactive)

**Q.** With `NCCNc1ccc([N+](=O)[O-])cc1[N+](=O)[O-]` as the molecule, how does the fold change read?
**A.** 1.82 (inactive)

**Q.** For `Brc1ccc(C(Br)C(Br)c2ccccc2Br)cc1` (centres undefined), which fold change is on record?
**A.** -2.96 (inactive)

**Q.** Which fold change does the source give for `c1ccc(N=C(Nc2ccccc2)N2CCOCC2)cc1` here?
**A.** 1.32 (inactive)

**Q.** With `Cc1cc(C)nc(/N=C(/N)Nc2ccc(C)c([N+](=O)[O-])c2)n1` as the molecule, how does the fold change read?
**A.** -1.56 (inactive)

**Q.** Which fold change does the source give for `N#CCS/C(SCC(=O)c1ccc2c(c1)OCO2)=C(/C#N)C(=O)c1ccc2c(c1)OCO2` here?
**A.** 2.84 (active)

**Q.** With `Oc1ccc2ccccc2c1CNCCNCc1c(O)ccc2ccccc12` as the molecule, how does the fold change read?
**A.** 3.72 (active)

**Q.** Which fold change does the source give for `N#Cc1c(N)nc2c(c1-c1cccc(Br)c1)CCCCC2` here?
**A.** -1.02 (inactive)

**Q.** For `O=C(Nc1ccc(I)cc1)C1CCCN1C(=O)c1cccs1` (centres undefined), which fold change is on record?
**A.** 1.51 (inactive)

**Q.** With `O=[N+]([O-])c1ccc(N2CCCC2)cc1Sc1cccc2cccnc12` as the molecule, how does the fold change read?
**A.** 1.11 (inactive)

**Q.** With `COc1cc(OC)cc([C@@H]2[C@@H](C(C)(C)C)C(C#N)(C#N)[C@H]3C=Cc4ccccc4N23)c1` as the molecule, how does the fold change read?
**A.** 1.39 (inactive)

**Q.** For `S=c1[nH]nc(Cn2cnc3ccccc32)n1-c1ccccc1`, which fold change is on record?
**A.** 1.13 (inactive)

**Q.** With `CCN(CC)CCCN1c2ccccc2Sc2ccc(C(F)(F)F)cc21` as the molecule, how does the fold change read?
**A.** 5.26 (active)

**Q.** For `N#CC1=C(N)Oc2ccc(N)cc2C12C(=O)Nc1ccccc12` (centres undefined), which fold change is on record?
**A.** 2.67 (active)

**Q.** With `COC(=O)Cn1cnc([N+](=O)[O-])n1` as the molecule, how does the fold change read?
**A.** -1.14 (inactive)

**Q.** With `Cc1cc(C)n(C(=O)c2nn(C)cc2[N+](=O)[O-])n1` as the molecule, how does the fold change read?
**A.** 1.61 (inactive)

**Q.** Which fold change does the source give for `N#Cc1cnn2cc([N+](=O)[O-])cnc12` here?
**A.** -1.15 (inactive)

**Q.** For `CCOC(=O)/C(C#N)=C\c1cccn1C`, which fold change is on record?
**A.** -3.87 (inactive)

**Q.** Which fold change does the source give for `Cc1cc(C)c(C#N)c(SCc2cc(=O)[nH][nH]2)n1` here?
**A.** 3.11 (active)

**Q.** With `CCCc1nnc(NC(=O)c2ccoc2C)s1` as the molecule, how does the fold change read?
**A.** -1.3 (inactive)

**Q.** With `CC1CCCN(S(=O)(=O)c2ccc(Cl)cc2)C1` (centres undefined) as the molecule, how does the fold change read?
**A.** 5.69 (active)

**Q.** With `O=C(CC(c1ccc(Cl)c(Cl)c1)C1CCCCCC1=O)c1ccc(Cl)cc1` (centres undefined) as the molecule, how does the fold change read?
**A.** -1.72 (inactive)

**Q.** With `CC(=O)OCC1OC(n2ccc(=O)[nH]c2=O)C(OC(C)=O)C1OC(C)=O` (centres undefined) as the molecule, how does the fold change read?
**A.** -1.3 (inactive)

**Q.** For `CC(CC(=O)O)n1ccnc1` (centres undefined), which fold change is on record?
**A.** 1.78 (inactive)

**Q.** With `O=[N+]([O-])c1ccc(N2CCN(S(=O)(=O)c3ccc(Br)cc3)CC2)cc1` as the molecule, how does the fold change read?
**A.** 1.35 (inactive)

**Q.** For `CCC1CN2CCc3cc(OC)c(OC)cc3[C@@H]2C[C@@H]1C[C@H]1NCCc2cc(OC)c(OC)cc21` (some centres undefined), which fold change is on record?
**A.** -4.98 (inactive)

**Q.** For `COc1cc(C2C(C(=O)OC3CCCCC3)=C(C)NC3=C2C(=O)CC(C)(C)C3)cc(OC)c1OC` (centres undefined), which fold change is on record?
**A.** -1.82 (inactive)

**Q.** Which fold change does the source give for `CCOC(=O)C1=C(C(=O)OCC)SC(=C2C(=S)C(C)(C)N(C)c3ccc(C)cc32)S1` here?
**A.** -1 (inactive)

**Q.** Which fold change does the source give for `O=S(=O)(Nc1cccnc1)c1cc(Cl)ccc1Cl` here?
**A.** 1.16 (inactive)

**Q.** With `CN(C)CCCNc1ccc([N+](=O)[O-])cc1Cl` as the molecule, how does the fold change read?
**A.** 3.8 (active)

**Q.** Which fold change does the source give for `Cn1c(=O)c2c(nc(NCCOc3ccc(Cl)cc3)n2C)n(C)c1=O` here?
**A.** 1.16 (inactive)

**Q.** With `Cc1c(Br)c([N+](=O)[O-])nn1CC(=O)O` as the molecule, how does the fold change read?
**A.** 1.12 (inactive)

**Q.** With `O=C1CC(c2ccccc2)CC2=C1C(c1ccc(OC(F)(F)F)cc1)Nc1ccccc1N2` (centres undefined) as the molecule, how does the fold change read?
**A.** -1.06 (inactive)

**Q.** For `CC(=O)c1c(C)nc(-c2cccs2)n1O`, which fold change is on record?
**A.** -1.92 (inactive)

**Q.** With `CC(C)CC(N)C(N)=O` (centres undefined) as the molecule, how does the fold change read?
**A.** -2.69 (inactive)

**Q.** For `CCOC(=O)c1c(NC(=O)C23CC4CC(CC(C4)C2)C3)sc2c1CCCCC2`, which fold change is on record?
**A.** -1.2 (inactive)

**Q.** With `N#CC1=C(N)Oc2ccc(N)cc2C1c1cccnc1` (centres undefined) as the molecule, how does the fold change read?
**A.** 2.15 (inactive)

**Q.** With `CCN(CC)CCNc1ccc([N+](=O)[O-])cc1[N+](=O)[O-]` as the molecule, how does the fold change read?
**A.** 3.5 (active)

**Q.** For `CN1C2CC(OC(=O)C(CO)c3ccccc3)CC1C1OC12` (centres undefined), which fold change is on record?
**A.** 2.65 (active)

**Q.** With `NCC1NCCc2ccccc21` (centres undefined) as the molecule, how does the fold change read?
**A.** -1.4 (inactive)

**Q.** For `NCC12CC3CC(CC(C3)C1)C2`, which fold change is on record?
**A.** -1.38 (inactive)

**Q.** Which fold change does the source give for `CCOC(=O)C1CCN(C(=O)N2CCOCC2)CC1` here?
**A.** -1.12 (inactive)

**Q.** For `S=c1n(CN2CCOCC2)nnn1-c1ccccc1`, which fold change is on record?
**A.** 4.24 (active)

**Q.** Which fold change does the source give for `O=C(c1n[nH]c(=O)c2ccccc12)N1CCN(c2ccccn2)CC1` here?
**A.** -1.05 (inactive)

**Q.** For `N#Cc1sc2nc(-c3cccs3)ccc2c1N`, which fold change is on record?
**A.** 5 (active)

**Q.** Which fold change does the source give for `O=[N+]([O-])c1ccccc1-n1ccnc1` here?
**A.** -1.71 (inactive)

**Q.** With `O=[N+]([O-])c1ccc2c(c1)Cc1cc([N+](=O)[O-])ccc1-2` as the molecule, how does the fold change read?
**A.** -1.19 (inactive)

**Q.** Which fold change does the source give for `Cc1cc(C)c(O)c(C(CC(C)C)c2cc(C)cc(C)c2O)c1` here?
**A.** -4.02 (inactive)

**Q.** Which fold change does the source give for `Oc1ccc(Br)c(C=Nc2ccc(-c3ccc(N=Cc4cc(Br)ccc4O)cc3)cc2)c1` here?
**A.** active

**Q.** With `S=c1n(CN2CCCCC2)nc(-c2ccccc2)n1-c1ccccc1` as the molecule, how does the fold change read?
**A.** 3.46 (active)

**Q.** Which fold change does the source give for `NCCCN1CCc2ccccc21` here?
**A.** -1.28 (inactive)

**Q.** Which fold change does the source give for `c1ccc(-c2ccc3ccccc3n2)nc1` here?
**A.** -1.13 (inactive)

**Q.** Which fold change does the source give for `NNC(=S)Nc1ccccc1` here?
**A.** 2.03 (inactive)

**Q.** Which fold change does the source give for `Clc1nc2ccccc2cc1C=Nc1ccc(Br)cc1` here?
**A.** 3.97 (active)

**Q.** With `O=C(COc1ccc(Cl)cc1Cl)NCC1CCCO1` (centres undefined) as the molecule, how does the fold change read?
**A.** -1.41 (inactive)

**Q.** Which fold change does the source give for `CN(C)c1ccc(C=Nc2ccc3[nH]c(=O)[nH]c3c2)cc1[N+](=O)[O-]` here?
**A.** -1.64 (inactive)

**Q.** Which fold change does the source give for `O=[N+]([O-])c1cccnc1NCCc1cccs1` here?
**A.** -2.56 (inactive)

**Q.** With `O=c1[nH]c(=O)n(-c2ccccc2)c(O)c1/C=C1\C=Nc2ccccc21` as the molecule, how does the fold change read?
**A.** inactive

**Q.** With `COc1ccc(S(=O)(=O)Nc2cc(Cl)c(Cl)cc2Cl)cc1` as the molecule, how does the fold change read?
**A.** 3.11 (active)

**Q.** For `O=c1[nH]nc(CSCc2csc(-c3ccccc3)n2)[nH]1`, which fold change is on record?
**A.** inactive

**Q.** With `O=C(O)/C=C/c1ccc(F)c(Br)c1` as the molecule, how does the fold change read?
**A.** -1.15 (inactive)
